Results filed as inconclusive are left out. Values without a mark were called inactive. Active and inactive are the calls of the source. Calls follow the shape of the dose curve; as a rule, active = well fitted cell-killing curve with a large enough effect; inconclusive = small, poorly fitted or top-dose-only effect; inactive = flat fitted curve, though single readings scatter.
Experiment: Cell Viability - LYMP2-010 (AID 981);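 also: cells exposed to compound for 24 hours at 37 °C; % is scaled to controls: 0 for no effect and ±100 for the full control effect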
Settings: LYMP2-010 lymphoblastoid cell viability, qHTS; series mostly up to 92.2 µM; activity, negative = cytotoxicity: at the top concentration
Procedure, shortened: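 Acute toxicity is scored as a concentration-dependent loss of cellular ATP in human lymphoblastoid cells after 24 hr compound exposure in complete medium. Tetraoctylammonium bromide is the positive control.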
Also: nearly all actives have a fitted effect of over 55% in size.

Row | SMILES | activity, negative = cytotoxicity [%] | Potency
1 | CCOP(=S)(OCC)SCSC(C)(C)C | -2.27 | –
2 | C=C(C)C#N | -12.5 | –
3 | CCSC(=O)Cl | -1.59 | –
4 | CC(C)(C)OOC(C)(C)C | -9.08 | –
5 | C=C(C)C(=O)OCC1CO1 (stereo not given) | -2.23 | –
6 | Cc1ccc([N+](=O)[O-])cc1C | -12.9 | –
7 | C=CC(=C)C | -0.788 | –
8 | Cc1ccc2ccccc2c1 | -1.43 | –
9 | Nc1ccccc1Cl | -12.7 | –
10 | C=CC(N)=O | – | inactive
11 | CC(C)(c1ccccc1)c1ccc(O)cc1 | -15.5 | –
12 | CCN(CC)c1ccccc1 | -6.7 | –
13 | Cc1ccccc1N | – | inactive
14 | C=CCOC(C)=O | -1.91 | –
15 | CCCC(=O)Cl | 5.92 | –
16 | NC(=S)Nc1ccccc1 | -13.9 | –
17 | O=C(Cl)/C=C/C(=O)Cl | -14.3 | –
18 | c1nc[nH]n1 | -2.21 | –
19 | c1ccc2c(c1)CCCC2 | -13.9 | –
20 | Clc1cccc(C(Cl)(Cl)Cl)n1 | 7.37 | –
21 | C1CCC2CCCCC2C1 (stereo not given) | -4.43 | –
22 | CC(O)CCl (stereo not given) | -7.97 | –

Experiment: Cell Viability - LYMP2-012 (AID 982);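 also: cellular ATP by luciferase luminescence where a drop means cytotoxicity; cells exposed to compound for one day before reading; 0% = DMSO only and full loss = 92 µM tetraoctylammonium bromide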
Settings: LYMP2-012 lymphoblastoid cell viability qHTS; series mostly up to 92.2 µM; activity change, negative = cytotoxicity: at the top concentration

Row | SMILES | activity change, negative = cytotoxicity [%] | Potency
23 | Brc1ccccc1 | -6.68 | –
24 | CCOP(=S)(OCC)SCSC(C)(C)C | -17.1 | –
25 | C=C(C)C#N | -49.9 | –
26 | CCSC(=O)Cl | -6.64 | –
27 | Cc1cccc([N+](=O)[O-])c1 | -19.8 | –
28 | Nc1c(Cl)c(Cl)nc(C(=O)O)c1Cl | -3.28 | –
29 | CC(C)(C)OOC(C)(C)C | 7.8 | –
30 | C=C(C)C(=O)OCC1CO1 (stereo not given) | -2.28 | –
31 | Cc1ccc([N+](=O)[O-])cc1C | 1.48 | –
32 | C=CC(=C)C | 9.5 | –
33 | Cc1ccc2ccccc2c1 | -1.17 | –
34 | Nc1ccccc1Cl | -6.04 | –
35 | Clc1ccc2ccccc2c1 | 3.6 | –
36 | [O-][Br+2]([O-])O | – | inactive
37 | Clc1nc(Cl)nc(Nc2ccccc2Cl)n1 | -16.9 | –
38 | OCC1CO1 (stereo not given) | 2.4 | –
39 | C=CCOC(=O)c1ccccc1N | -4.37 | –
40 | C=CC(N)=O | – | inactive
41 | CC(C)(c1ccccc1)c1ccc(O)cc1 | -2.48 | –

Row | SMILES | activity change, negative = cytotoxicity [%] | Potency
42 | CCN(CC)c1ccccc1 | -4.3 | –
43 | S=C=Nc1cccc2ccccc12 | -5.97 | –
44 | N#CCCCl | – | inactive
45 | O=NN(CCO)CCO | -0.16 | –
46 | Cc1ccccc1N | – | inactive
47 | C=CCOC(C)=O | -0.227 | –
48 | CCCC(=O)Cl | -3.15 | –
49 | NC(=S)Nc1ccccc1 | – | inactive
50 | O=C(Cl)/C=C/C(=O)Cl | 0.444 | –
51 | C=C(Cl)Cl | -2.42 | –
52 | COc1ccc(C=O)cc1OC | -3.46 | –
53 | C=CC(=O)OCC | 3 | –
54 | c1nc[nH]n1 | 14.1 | –
55 | c1ccc2c(c1)CCCC2 | 1.14 | –
56 | CCCSC(=O)Cl | 1.92 | –
57 | Clc1cccc(C(Cl)(Cl)Cl)n1 | -2.15 | –
58 | O=NN(c1ccccc1)c1ccccc1 | -9.16 | –
59 | C1CCC2CCCCC2C1 (stereo not given) | 7.24 | –
60 | CC(O)CCl (stereo not given) | 0.169 | –

Reference: PubChem BioAssay (NCATS)
